Measurements taken from PubChem BioAssay AID1851 (National Center for Advancing Translational Sciences (NCATS), 2009).
Among all 16,000 compounds or so, about 4,000 (25%) were called active. About 26% were inconclusive and are not listed. Calls come from the whole dose curve; as a rule, active = well fitted curve in the direction sought with a large enough effect; inconclusive = small, poorly fitted or top-dose-only effect, or effect the other way; inactive = no such curve, though single readings can be large or run the other way. A selection follows.

Target: Cytochrome P450 2C9 (Homo sapiens) (UniProt P11712)
Sequence (P11712 whole entry, looked up): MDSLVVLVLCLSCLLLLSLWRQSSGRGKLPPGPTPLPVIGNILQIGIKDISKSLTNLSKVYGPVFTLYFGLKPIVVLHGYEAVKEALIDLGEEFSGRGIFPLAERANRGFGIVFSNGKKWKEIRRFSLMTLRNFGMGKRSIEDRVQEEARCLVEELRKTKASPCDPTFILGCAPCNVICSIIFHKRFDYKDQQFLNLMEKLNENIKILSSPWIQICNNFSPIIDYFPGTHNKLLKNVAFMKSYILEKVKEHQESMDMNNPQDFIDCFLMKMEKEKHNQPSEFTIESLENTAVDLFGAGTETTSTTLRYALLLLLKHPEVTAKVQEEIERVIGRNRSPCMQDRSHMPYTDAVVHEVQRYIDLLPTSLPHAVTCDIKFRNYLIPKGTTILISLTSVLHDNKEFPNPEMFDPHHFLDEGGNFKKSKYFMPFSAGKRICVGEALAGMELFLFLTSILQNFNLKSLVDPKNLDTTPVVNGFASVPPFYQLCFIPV
Assay: Cytochrome panel assay with activity outcomes
Conditions: recombinant CYP, pro-luciferin dealkylation, luminescence, p450-cyp2c9; series mostly up to 57.1 µM; activity, negative = inhibition: at the top concentration
% is set by controls: 0 for no effect and ±100 for the full control effect.

AC50, active:
COc1ncc2nc(CCc3ccccc3)c(=O)n(C3CC3)c2n1 15.8 µM
Cc1cc(C)c(S(=O)(=O)N2CCN(c3ccc([N+](=O)[O-])c(NCC4CCCO4)c3)CC2)c(C)c1 (centres undefined) 2 µM
C#CCSc1nc(Cc2ccc(Cl)cc2)nc2ccccc12 2.82 µM
CC(C)c1ccc2nc3sc(C(=O)N4CCc5ccccc5C4)c(N)c3cc2c1 4.47 µM
CCCC/C=C/C(NC(=O)c1cccs1)c1ccccc1 (centres undefined) 0.316 µM
CCCNC(=O)OC[C@@H]1O[C@H](CCO/N=C(\C)CCN2CCc3nc(-c4ccccc4)c(-c4ccccc4)cc3C2)C=C[C@@H]1Oc1ccc(OC)cc1 2 µM
COc1ccc(O[C@H]2C=C[C@@H](c3ccccc3)O[C@H]2COC(=O)N2CCCCC2)cc1 2.51 µM
N#Cc1c(N2CCCCC2)nc(N)c2c(N)nc3c(c12)CC(c1ccccc1)O3 (centres undefined) 4.47 µM
CC(C)C(=O)N1CCN(c2ccccc2NC(=O)c2cccc(Cl)c2)CC1 14.1 µM
O=C(NC(=S)Nc1cccc(Cl)c1N1CCCCC1)c1cccs1 3.98 µM
COc1ccccc1C(=O)N/C(=C/c1ccc(Br)cc1)C(=O)NCC(=O)O 15.8 µM
O=C(CN1CCN(CC(=O)Nc2ccccc2Cl)CC1)Nc1ccc2c(c1)OCCO2 4.47 µM
O=C(CCc1nc(-c2ccccc2)c(-c2ccccc2)o1)OCc1ccc(Cl)cc1 22.4 µM
COc1ccc(C2CC(=O)c3cnc(Nc4cc(C)cc(C)c4)nc3C2)cc1 (centres undefined) 10 µM
O=C(COC(=O)c1cccc(S(=O)(=O)N2CCOCC2)c1)Nc1nc(-c2ccccc2Cl)cs1 4.47 µM
O=C(C/C=N/OCc1ccc(F)cc1Cl)c1cnc(-c2ccccc2)s1 3.98 µM
CNC(=O)c1sc(SC)cc1-c1ccc(Cl)cc1 5.62 µM
Cc1cc(C)cc(N(C(=O)Cc2cccs2)C(C(=O)NC2CCCCC2)c2ccccn2)c1 (centres undefined) 17.8 µM
O=C(Nc1nnc(SCc2ccc(Cl)cc2)s1)c1ccco1 0.562 µM
Cc1ccc(S(=O)(=O)NC(=O)CSc2nc3ccccc3s2)cc1 2.51 µM
O=C1C=C(NCCc2cc(Br)c(O)c(Br)c2)C(=O)c2ncccc21 1.58 µM
CN(C)C(=C(C#N)C#N)N1CCN(c2ccc(Cl)c(Cl)c2)CC1 12.6 µM
COCCn1c(=O)c(-c2ccccc2)nc2cnc(Oc3ccc(OC)cc3)nc21 10 µM
O=c1c(-c2cccc(Cl)c2)nc2cncnc2n1Cc1ccccc1Cl 3.98 µM
COc1ccc(C(=O)NC(=S)NC(C)(C)C)cc1Br 10 µM

AC50, inactive:
C/C(=N/OC(=O)c1cccc(Cl)c1)c1nccs1
CCCC(O)(CCC)C(=O)NN1CCCCC1
CN(C)[C@@H]1C(=O)C(C(N)=O)=C(O)[C@]2(O)C(=O)C3=C(O)c4c(O)ccc(Cl)c4[C@H](O)[C@H]3C[C@@H]12

activity, negative = inhibition, inactive:
COc1ccc(-c2cc(C(F)(F)F)nc(N3CCN(C)CC3)n2)cc1OC -22.7%
CC12CCC(C(=O)O)(C/C1=N\O)C2(C)C (centres undefined) 1.31%
CO[C@H]1COC(=O)[C@@H](Cc2ccccc2)NC(=O)[C@@H](C)COC(=O)CCC[C@@H]1C 18.6% [at 11.4 µM]
O=C1[C@H]2[C@H]3[C@H](O)[C@H](O)C/C(=N/OC[C@@H](O)COCc4ccco4)[C@H]3CC[C@@H]2C(=O)N1C1CCCCC1 23.1% [at 11.4 µM]
CO[C@@H]1COC(=O)C/C=C\[C@@H](C)[C@H](OC)COC(=O)[C@H](COCc2ccccc2)NC(=O)C/C=C\[C@H]1C 3.17% [at 11.4 µM]
CCOC(=O)N/N=C1/C[C@@H](O)[C@@H](O)[C@@H]2[C@@H]3C(=O)N(Cc4ccccc4)C(=O)[C@H]3CC[C@H]12 -12.9% [at 11.4 µM]
O=C(NNC(=O)c1ccncc1)c1ccncc1 0.511% [at 11.4 µM]
O=C(O)[C@@H]1CCCN1Cc1cc2ccccc2c2ccccc12 -0.145% [at 11.4 µM]
O=C(O)[C@@H]1[C@@H]2C[C@H]3c4[nH]c5ccccc5c4CCN3C[C@@H]2CC[C@@H]1O 13.2% [at 25.6 µM]
Cc1cnc(CNc2cc(-c3ccc(C(=O)N(C)C)cc3)ncn2)cn1 23.4% [at 2.29 µM]
c1ccc(Nc2ncncc2-c2ccc3c(c2)OCO3)cc1 -20.1% [at 2.29 µM]
NC(N)=NNC(=O)C(=O)O -4.6% [at 11.4 µM]
O=C(c1ccco1)N1CCC2(CCN(Cc3nccs3)CC2)CC1 3.85%
COc1ccccc1CNc1ncncc1-c1ccccc1C 11.7% [at 2.29 µM]
Cc1noc(C)c1-c1cc(NC2CC2)ncn1 -1.99% [at 2.29 µM]
COc1cccc(Nc2ncc3nc(-c4ccc(Cl)cc4)c(=O)n(CCC#N)c3n2)c1 3.96%
NC(N)=N/N=C(/c1ccccc1)c1ccc(O)cc1O -9.7% [at 11.4 µM]
COc1ccc(NC(=O)N2CC[C@@]3(CCCN(C(=O)c4cccc(F)c4)C3)C2)cc1 -7.57%
CCn1c(=O)[nH]c2ccccc2c1=O 17.7%
C/C(=C\C1CCCCC1)C(NC(=O)c1ccc(C(F)(F)F)cc1)c1ccc(-c2ccccc2)cc1 (centres undefined) 17.2%
COC(=O)C1(Cc2ccccc2)C=C2C(=C(C)C(=O)C2C)CN1 (centres undefined) -21.6%
COc1ccc(CNC(=O)C2CSC(=O)C2)cc1 (centres undefined) -18.7%
O=C(Nc1ccccc1)C(Cc1ccccc1)NC(=O)C12CC3CC(CC(C3)C1)C2 (centres undefined) -27.7%
O=C(c1cnccn1)N1CCC2(CC1)CN(c1ccccn1)C2 3.85%
CNc1ccnc(-c2ccccc2OC)n1 -17.5% [at 2.29 µM]
CSC1=N/C(=C\c2ccc3c(c2)OCO3)C(=O)S1 -17.8%
O=C(NNC(=O)c1cccnc1)Nc1cccc2ccccc12 -16.4%
O=C(O)CCNc1ncnc2nc[nH]c12 23.7% [at 11.4 µM]
Cc1cccc(CNc2ncncc2-c2cccnc2)c1 1.46% [at 2.29 µM]
CCC(=O)Nc1nnc(C(C)(C)C)s1 -24.6%
O=C(COC(=O)COc1ccccc1)Nc1ccc(OC(F)(F)F)cc1 -22.1%
Cc1cccc(CNc2ccnc(-c3ccoc3)n2)c1 -14.6% [at 2.29 µM]
CC(=O)Nc1sc2c(c1C(N)=O)CCCC2 -29.9%
CN(C)C(=O)c1ccc(-c2cncnc2NC2CCNCC2)cc1 15.8% [at 2.29 µM]
O=C(O)CCCCCn1c(SCC(=O)N2CCCC2)nc2ccsc2c1=O -13.4%
O=C(O)c1cccnc1C(=O)O 1.96%
CC[N+](CC)(CC)CC[C@](O)(c1ccccc1)C1CCCCC1 -9.66% [at 25.6 µM]
COc1ccccc1-c1nc(NCc2cccnc2)c2ccccc2n1 5.64% [at 2.29 µM]
CC[C@](N)(C(=O)O)C(C)C 1.15% [at 11.4 µM]
CC(=O)OC[C@H]1O[C@@H](O/N=C(\C)CCN2CCc3nc(-c4ccccc4)c(-c4ccccc4)cc3C2)[C@H](OC(C)=O)[C@@H](OC(C)=O)[C@H]1OC(C)=O 4.27% [at 11.4 µM]
C/C(CCN1CCc2nc(-c3ccccc3)c(-c3ccccc3)cc2C1)=N\O[C@@H](C)c1cn([C@@H]2COC[C@@H]2O)nn1 -10.5% [at 11.4 µM]
Clc1ccccc1-c1nc(NC2CCNCC2)c2ccccc2n1 2.89% [at 2.29 µM]
CC(C)N=C(N)/N=C(\N)Nc1ccc(Cl)cc1 13.8% [at 25.6 µM]
CC1=NN(c2ccc(S(=O)(=O)O)cc2)C(=O)/C1=C\c1ccc(Cl)cc1 -2.05% [at 11.4 µM]
COc1ccccc1-c1cc(C(F)(F)F)nc(S(=O)(=O)CCCC(=O)NC(C)C)n1 20.8%
Cc1cccc(CN2CCN([C@@H](c3ccccc3)c3ccc(Cl)cc3)CC2)c1 -14.8% [at 25.6 µM]
CCOC(=O)c1c(NC(=O)c2ccc(N3CCOCC3)c([N+](=O)[O-])c2)sc(C)c1C -13.2%
CCOC(=O)c1cnc(N(C)C)nc1SC(=N)N -5.38% [at 11.4 µM]
Cn1ncc2c(NCCc3ccccc3)nc(Cl)nc21 -22.7% [at 11.4 µM]
CN(C)CCCn1c2c3ccccc3ccc2c2oc(=O)c3ccccc3c21 -5.42% [at 11.4 µM]
CC(C)NC(=O)N1CC2(CCN(S(=O)(=O)c3ccccc3)CC2)C1 -13.9%
CC(C)n1c(=O)c2c(O)cc(=O)oc2c2ccccc21 -4.52%
COC(=O)C1=C(C)NC(=O)NC1c1ccsc1 (centres undefined) -29.4%
CC(=NCC(=O)O)c1ccccc1 2.4% [at 11.4 µM]
CO[C@@H]1COC(=O)C/C=C\[C@H](C)[C@H](OC)COC(=O)[C@H]2CCCN2C(=O)C/C=C\[C@H]1C 13.8% [at 11.4 µM]
CC(=O)NC1=NN(c2ccccc2)C(=O)C1 9.39%
